Screens deposited in PubChem BioAssay by NMMLSC.
Anthrax LF prot: inhibitors of Bacillus anthracis lethal factor protease; 360,000 compounds, 0.12% hits; P15917; AID 588501; inhibition, % at 10 µM; multiplex microsphere protease cleavage assay, LF; further: plate controls were buffer without enzyme for full effect and enzyme alone for no effect
Target sequence (P15917 whole entry, looked up): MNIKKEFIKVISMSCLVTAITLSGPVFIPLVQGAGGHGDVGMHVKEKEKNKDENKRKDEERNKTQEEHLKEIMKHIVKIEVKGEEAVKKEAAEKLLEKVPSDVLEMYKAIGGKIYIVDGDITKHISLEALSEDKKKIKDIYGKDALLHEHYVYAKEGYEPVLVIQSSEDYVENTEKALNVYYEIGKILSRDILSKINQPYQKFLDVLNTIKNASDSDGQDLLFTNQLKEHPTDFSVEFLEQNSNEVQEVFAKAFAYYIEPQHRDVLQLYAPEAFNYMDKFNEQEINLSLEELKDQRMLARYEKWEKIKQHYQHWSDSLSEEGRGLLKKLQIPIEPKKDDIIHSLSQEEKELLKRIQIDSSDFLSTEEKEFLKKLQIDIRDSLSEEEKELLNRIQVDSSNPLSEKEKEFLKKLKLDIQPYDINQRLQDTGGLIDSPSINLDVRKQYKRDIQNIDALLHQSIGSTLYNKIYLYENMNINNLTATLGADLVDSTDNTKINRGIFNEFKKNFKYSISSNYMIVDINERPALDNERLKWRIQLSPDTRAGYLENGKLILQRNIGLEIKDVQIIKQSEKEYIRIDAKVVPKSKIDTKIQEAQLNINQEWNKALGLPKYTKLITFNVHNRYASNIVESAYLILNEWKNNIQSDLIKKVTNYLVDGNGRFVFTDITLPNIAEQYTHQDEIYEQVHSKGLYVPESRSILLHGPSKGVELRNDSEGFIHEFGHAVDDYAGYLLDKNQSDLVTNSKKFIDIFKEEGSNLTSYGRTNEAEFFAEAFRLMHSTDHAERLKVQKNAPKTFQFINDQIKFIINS
BoNT-F LC inh: BoNT F light chain protease inhibition. inhibition, % at 10 µM. AID 588497. Multiplex microsphere protease cleavage assay, flow cytometry. 360,000 compounds, 0.22% hits; in the data active means inhibition above about 35%, passing the limit was not always enough; inconclusive means no clear call, values can overlap the other calls; further: plate controls were buffer without enzyme for full effect and enzyme alone for no effect
Bead autofluor: compound fluorescence in toxin protease inhibitor counterscreen. compound autofluorescence counterscreen, microsphere flow cytometry; hits give high values. fluorescence intensity (concentration not given with the values). 360,000 compounds, 3.1% hits. AID 624483; in the data active means fluorescence intensity above about 16000; inconclusive means no clear call, values can overlap the other calls
BoNT A protease: inhibitors of Botulinum neurotoxin A light chain protease; AID 588499; 360,000 compounds, 0.17% hits; multiplex microsphere protease substrate cleavage, flow cytometry; inhibition, % at 10 µM; further: plate controls were buffer without enzyme for full effect and enzyme alone for no effect
BoNTA LC inh 1: BoNT/A light chain protease inhibition; shares compounds with BoNT-F LC inh; multiplex microsphere protease assay, flow cytometry; inhibition, % at 10 µM; 720 compounds, 3% hits; in the data active means inhibition above about 32%
BoNT-F LC CP1: blocks botulinum neurotoxin F light chain protease; 720 tested, under 10 active; multiplex microsphere protease cleavage assay, flow cytometry; inhibition, % at 10 µM; shares compounds with BoNT-F LC inh; AID 602140; call rule not given here
Anthrax LF CP1: inhibitors of Bacillus anthracis lethal factor protease. shares compounds with BoNT-F LC inh. multiplex microsphere protease cleavage assay, LF. inhibition, % at 10 µM. 720 tested, under 10 active. AID 602142; call rule not given here
An asterisk follows results filed as active; ? = inconclusive; / = no result given. A selection: hits, their analogues and other compounds. The true share with any hit is near 3.5%. Unless noted, no stated cut-off is given here; in the data, active means inhibition above about 30%; inconclusive means no clear call, values can overlap the other calls; inactive means below that.

SMILES	Anthrax LF prot	BoNT-F LC inh	Bead autofluor	BoNT A protease	BoNTA LC inh 1	BoNT-F LC CP1	Anthrax LF CP1
Cc1ccc(S(=O)(=O)CCC(=O)OCC(=O)NC2CCS(=O)(=O)C2)cc1 (stereo not drawn)	3.1	?	4692	-2.9	/	/	/
O=C(Nc1cccc(O)c1)c1cccc(S(=O)(=O)Nc2cccc(O)c2)c1	-3.3	-20.5	3622	3.6	-0.4	-4.3	-1.6
O=C(Nc1nc(-c2ccccc2)cs1)C1CCCO1 (stereo not drawn)	-1.5	-17.8	9538	?	/	/	/
CCC(=O)N1CCc2cc(-c3csc(NC(=O)c4ccco4)n3)ccc21	-9.5	34.7*	3917	-1.8	2.1	4.9	-0.9
CN(CC(=O)NCC1CCCO1)S(=O)(=O)c1ccc2ccccc2c1 (stereo not drawn)	-0.2	0.9	3699	-0.3	/	/	/
O=C(Nc1ccc(OCC(=O)N2CCOCC2)cc1)c1ccccc1Cl	3.8	-6.3	6435	-1.9	/	/	/
O=C(O)c1ccc(NS(=O)(=O)c2ccc(C(=O)Nc3ccccc3)cc2)cc1	2.8	-4.5	6786	-4.0	0.9	-0.4	2.6
O=C(NCc1ccccc1)C(c1ccc(F)cc1)N(Cc1ccc2c(c1)OCO2)C(=O)Cn1nnc(-c2cccs2)n1 (stereo not drawn)	2.9	50.9*	3945	2.6	-1.1	-9.1	-0.2
N=c1n(CCO)c2ccccc2n1Cc1ccccc1Cl	-2.2	33.1	3346	1.4	-2.5	-0.3	-1.4
COc1ccc(-n2ncc3c(=O)n(CC(C)=O)cnc32)cc1	7.9	?	2086	61.3*	0.4	-5.9	0.2
COc1ccc(C(=O)Nc2nc(-c3ccc([N+](=O)[O-])cc3)c(-c3ccccc3)s2)cc1	30.6*	15.3	2430	28.9	23.8	3.3	17.5
CN(CC(=O)NCCc1ccc(S(N)(=O)=O)cc1)Cc1c(F)cccc1Cl	4.8	40.5*	3568	-1.5	1.2	-3.6	-5.1
O=C(NCc1ccco1)c1ccc(S(=O)(=O)c2cccc(S(=O)(=O)N3CCOCC3)c2)cc1	6.4	38.2*	7881	22.8	0.8	-1.9	-2.1
COc1ccccc1NS(=O)(=O)c1ccc2[nH]c(=O)[nH]c2c1	-7.8	36.1*	3623	2.0	0.0	-4.3	0.4
O=C(Cn1cnc(S(=O)(=O)N2CCOCC2)c1)Nc1ccc(OC(F)(F)F)cc1	-2.1	0.1	4826	2.2	/	/	/
COc1ccc(/C(O)=C/c2nc3ccccc3n(-c3ccccc3)c2=O)cc1	5.2	37.2*	7212	2.5	5.3	4.0	2.7
COc1ccc(NC(=O)CSc2nnc(C3CCCCC3)n2N)cc1	-15.2	?	3994	-1.8	/	/	/
COc1ccc2nc(C)cc(Nc3ccc(C(=O)O)cc3)c2c1	-2.7	38.6*	3557	-1.9	-1.0	-3.0	2.0
O=C(c1ccco1)N(CC1CCCO1)c1nc(-c2ccccc2)cs1 (stereo not drawn)	2.7	-7.7	5658	0.5	/	/	/
O=C(O)c1ccc(NC(=O)c2cccc(S(=O)(=O)Nc3ccc(C(=O)O)cc3)c2)cc1	6.7	39.0*	3985	3.0	-0.4	3.9	1.8
COc1ccc(C2c3c(nc[nH]c3=O)Oc3nc[nH]c(=O)c32)cc1	12.6	24.5	3616	-0.1	/	/	/
Cc1cc(C)n(C(=O)COc2c(C)cccc2C)n1	1.8	47.2*	4333	1.6	-0.4	-2.1	-0.9
CNC(=O)c1cc2c(s1)CCCCCC2	1.2	5.1	10973	1.5	/	/	/
CC1CC(C)CN(S(=O)(=O)c2ccc(C(=O)N3CCOCC3)cc2)C1 (stereo not drawn)	-2.2	12.1	4247	2.0	/	/	/
CCn1c2ccccc2c2cc(NC(=O)c3ccc(Br)o3)ccc21	43.3*	10.4	4789	76.7*	4.8	-9.8	-2.1
SMILES	Anthrax LF prot	BoNT-F LC inh	Bead autofluor	BoNT A protease	BoNTA LC inh 1	BoNT-F LC CP1	Anthrax LF CP1
CC(=O)O[C@H]1[C@@H](O)[C@H](O)[C@H](Oc2c(O)c(C)c3c4c2[C@@H](C)CC[C@@H]4[C@@H](C)C[C@@H]3C=C(C)C)O[C@H]1C	-1.9	5.5	4922	-0.4	/	/	/
COc1cccc(CNCCSc2nnnn2C)c1	-2.1	3.2	10456	-0.4	/	/	/
O=[N+]([O-])c1ccc(N2CCN(CC3CCCCC3)CC2)cc1	-8.2	5.3	4138	0.4	/	/	/
O=C(NCS(=O)(=O)c1ccccc1)c1ccccc1	-1.7	36.0*	4447	1.6	1.1	2.5	3.8
CC(=O)c1ccc(S(=O)(=O)Nc2ccc(C(=O)N3CCC3)cc2)cc1	-0.5	40.1*	4779	-1.6	-1.0	-1.7	-3.6
O=C(Nc1nc(-c2ccccc2)c(-c2ccccc2)s1)c1ccc(S(=O)(=O)N2CCCC2)cc1	-3.7	1.4	15385	3.1	-1.1	-1.6	0.0
NS(=O)(=O)c1ccc(NCc2c(F)cccc2Cl)cc1	-8.0	45.7*	8836	38.3*	0.7	-0.3	-2.6
